Data reported in PubChem BioAssay AID1159580 (chemical genetic matrix, 2015).
About 2,000 (36%) of roughly 5,500 compounds were called active. Roughly 18% stayed inconclusive and do not appear here. Some of the results follow. Values without a mark were called inactive. Rule as the data show it: active = normalized growth mostly below about 0.91 (no sharp cut-off); inconclusive = no clear call, values can overlap the other calls; inactive = mostly above about 0.92.

Assay: chemical genetic growth profiling, strain panel (AID 1159580);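 also: tested at 20 µM; growth read once vehicle control cultures reached saturation at 30 °C; 1 = growth at the plate median or of vehicle wells; lower values mean less growth of the strain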
Conditions: growth OD

For `COc1ccc2c(c1O)OCC1c3cc4c(cc3OC21)OCO4` (stereo unspecified), the normalized growth (S. cerevisiae deletion strains, locus YAL013W, strain DEP1, hits give low values) was 0.991, the normalized growth (S. cerevisiae deletion strains, locus YBR021W, strain FUR4, hits give low values) was 0.964 and the normalized growth (S. cerevisiae deletion strains, locus YBR229C, strain ROT2, hits give low values) was 0.96. The normalized growth (S. cerevisiae deletion strains, locus YCL029C, strain bik1, hits give low values) was 1, the normalized growth (S. cerevisiae deletion strains, locus YDL035C, strain GPR1, hits give low values) was 0.935 and the normalized growth (S. cerevisiae deletion strains, locus YDL074C, strain BRE1, hits give low values) was 0.882. The normalized growth (S. cerevisiae deletion strains, locus YDL101C, strain DUN1, hits give low values) was 0.953, the normalized growth (S. cerevisiae deletion strains, locus YDL134C, strain PPH21, hits give low values) was 0.986 and the normalized growth (S. cerevisiae deletion strains, locus YDL185W, strain tfp1, hits give low values) was 0.957. The normalized growth (S. cerevisiae deletion strains, locus YDL192W, strain arf1, hits give low values) was 0.986, the normalized growth (S. cerevisiae deletion strains, locus YDR101C, strain arx1, hits give low values) was 0.986 and the normalized growth (S. cerevisiae deletion strains, locus YDR150W, strain NUM1, hits give low values) was 0.983. It also gave a normalized growth (S. cerevisiae deletion strains, locus YDR162C, strain NBP2, hits give low values) of 0.88, a normalized growth (S. cerevisiae deletion strains, locus YDR318W, strain mcm21, hits give low values) of 0.979 and a normalized growth (S. cerevisiae deletion strains, locus YDR388W, hits give low values) of 1. It also gave a normalized growth (S. cerevisiae deletion strains, locus YDR502C, strain sam2, hits give low values) of 0.952, a normalized growth (S. cerevisiae deletion strains, locus YEL061C, strain CIN8, hits give low values) of 0.987 and a normalized growth (S. cerevisiae deletion strains, locus YER110C, hits give low values) of 0.994. The normalized growth (S. cerevisiae deletion strains, locus YER155C, strain BEM2, hits give low values) was 1, the normalized growth (S. cerevisiae deletion strains, locus YER167W, strain BCK2, hits give low values) was 1 and the normalized growth (S. cerevisiae deletion strains, locus YGL078C, strain dbp3, hits give low values) was 0.983. It also gave a normalized growth (S. cerevisiae deletion strains, locus YGL086W, strain mad1, hits give low values) of 0.996, a normalized growth (S. cerevisiae deletion strains, locus YGL248W, strain PDE1, hits give low values) of 0.974 and a normalized growth (S. cerevisiae deletion strains, locus YGR078C, strain PAC10, hits give low values) of 0.909. The normalized growth (S. cerevisiae deletion strains, locus YGR135W, strain pre9, hits give low values) was 0.958, the normalized growth (S. cerevisiae deletion strains, locus YGR229C, strain SMI1, hits give low values) was 0.909 and the normalized growth (S. cerevisiae deletion strains, locus YGR252W, strain gcn5, hits give low values) was 0.857. It also gave a normalized growth (S. cerevisiae deletion strains, locus YHR030C, strain SLT2, hits give low values) of 1, a normalized growth (S. cerevisiae deletion strains, locus YHR079C, strain IRE1 (second series), hits give low values) of 0.982 and a normalized growth (S. cerevisiae deletion strains, locus YHR094C, strain hxt1, hits give low values) of 1. For the same molecule, the normalized growth (S. cerevisiae deletion strains, locus YHR129C, strain ARP1, hits give low values) was 0.988, the normalized growth (S. cerevisiae deletion strains, locus YHR200W, strain rpn10, hits give low values) was 0.998 and the normalized growth (S. cerevisiae deletion strains, locus YIL066C, strain RNR3, hits give low values) was 0.974. For the same molecule, the normalized growth (S. cerevisiae deletion strains, locus YIL073C, strain SPO22, hits give low values) was 1.01, the normalized growth (S. cerevisiae deletion strains, locus YIL125W, strain kgd1, hits give low values) was 0.99 and the normalized growth (S. cerevisiae deletion strains, locus YIR030C, strain dcg1, hits give low values) was 0.986. It also gave a normalized growth (S. cerevisiae deletion strains, locus YJL095W, strain BCK1, hits give low values) of 0.924, a normalized growth (S. cerevisiae deletion strains, locus YJL134W, strain LCB3, hits give low values) of 0.998 and a normalized growth (S. cerevisiae deletion strains, locus YJL168C, strain set2, hits give low values) of 0.987. For the same molecule, the normalized growth (S. cerevisiae deletion strains, locus YJL187C, strain SWE1 (second series), hits give low values) was 0.939, the normalized growth (S. cerevisiae deletion strains, locus YJR043C, strain POL32, hits give low values) was 0.987 and the normalized growth (S. cerevisiae deletion strains, locus YJR075W, strain HOC1, hits give low values) was 0.939. The normalized growth (S. cerevisiae deletion strains, locus YKL009W, strain mrt4, hits give low values) was 0.92, the normalized growth (S. cerevisiae deletion strains, locus YKL068W, hits give low values) was 0.998 and the normalized growth (S. cerevisiae deletion strains, locus YKL085W, strain MDH1 (second series), hits give low values) was 1.01. It also gave a normalized growth (S. cerevisiae deletion strains, locus YKL085W, strain MDH1, hits give low values) of 1.01, a normalized growth (S. cerevisiae deletion strains, locus YKL190W, strain CNB1, hits give low values) of 0.979 and a normalized growth (S. cerevisiae deletion strains, locus YKR001C, strain vps1, hits give low values) of 0.963. For the same molecule, the normalized growth (S. cerevisiae deletion strains, locus YLR039C, strain RIC1, hits give low values) was 0.846, the normalized growth (S. cerevisiae deletion strains, locus YLR058C, strain SHM2, hits give low values) was 0.971 and the normalized growth (S. cerevisiae deletion strains, locus YLR102C, strain apc9, hits give low values) was 0.983. It also gave a normalized growth (S. cerevisiae deletion strains, locus YLR262C, strain YPT6, hits give low values) of 0.851, a normalized growth (S. cerevisiae deletion strains, locus YLR268W, strain sec22, hits give low values) of 0.938 and a normalized growth (S. cerevisiae deletion strains, locus YLR330W, strain CHS5, hits give low values) of 0.991. For the same molecule, the normalized growth (S. cerevisiae deletion strains, locus YLR342W, strain FKS1 (second series), hits give low values) was 0.946, the normalized growth (S. cerevisiae deletion strains, locus YLR371W, strain rom2, hits give low values) was 1 and the normalized growth (S. cerevisiae deletion strains, locus YLR418C, strain cdc73, hits give low values) was 0.903. For the same molecule, the normalized growth (S. cerevisiae deletion strains, locus YML016C, strain PPZ1, hits give low values) was 0.992, the normalized growth (S. cerevisiae deletion strains, locus YML032C, strain rad52, hits give low values) was 0.987 and the normalized growth (S. cerevisiae deletion strains, locus YML124C, strain tub3, hits give low values) was 1.01. It also gave a normalized growth (S. cerevisiae deletion strains, locus YMR078C, strain ctf18, hits give low values) of 0.988, a normalized growth (S. cerevisiae deletion strains, locus YMR223W, strain ubp8, hits give low values) of 0.976 and a normalized growth (S. cerevisiae deletion strains, locus YMR263W, strain SAP30, hits give low values) of 0.929. It also gave a normalized growth (S. cerevisiae deletion strains, locus YMR307W, strain GAS1, hits give low values) of 1.04, a normalized growth (S. cerevisiae deletion strains, locus YNL067W, strain RPL9B, hits give low values) of 0.929 and a normalized growth (S. cerevisiae deletion strains, locus YNL128W, strain TEP1, hits give low values) of 0.929. For the same molecule, the normalized growth (S. cerevisiae deletion strains, locus YNL153C, strain GIM3, hits give low values) was 0.936, the normalized growth (S. cerevisiae deletion strains, locus YNL233W, strain BNI4, hits give low values) was 0.971 and the normalized growth (S. cerevisiae deletion strains, locus YNL250W, strain rad50, hits give low values) was 0.994. The normalized growth (S. cerevisiae deletion strains, locus YNL271C, strain bni1, hits give low values) was 0.98, the normalized growth (S. cerevisiae deletion strains, locus YNL298W, strain CLA4, hits give low values) was 0.958 and the normalized growth (S. cerevisiae deletion strains, locus YNL307C, strain MCK1, hits give low values) was 0.904 (active). For the same molecule, the normalized growth (S. cerevisiae deletion strains, locus YNL322C, strain KRE1, hits give low values) was 0.981, the normalized growth (S. cerevisiae deletion strains, locus YNR052C, strain pop2, hits give low values) was 0.987 and the normalized growth (S. cerevisiae deletion strains, locus YOL006C, strain TOP1, hits give low values) was 0.783. It also gave a normalized growth (S. cerevisiae deletion strains, locus YOL012C, strain htz1) of 1.07, a normalized growth (S. cerevisiae deletion strains, locus YOL147C, strain pex11, hits give low values) of 1 and a normalized growth (S. cerevisiae deletion strains, locus YOR061W, strain CKA2, hits give low values) of 0.969. The normalized growth (S. cerevisiae deletion strains, locus YOR069W, strain VPS5, hits give low values) was 1, the normalized growth (S. cerevisiae deletion strains, locus YOR136W, strain idh2, hits give low values) was 0.999 and the normalized growth (S. cerevisiae deletion strains, locus YOR144C, strain elg1, hits give low values) was 0.994. It also gave a normalized growth (S. cerevisiae deletion strains, locus YOR184W, strain ser1, hits give low values) of 0.907, a normalized growth (S. cerevisiae deletion strains, locus YOR316C, strain cot1, hits give low values) of 0.988 and a normalized growth (S. cerevisiae deletion strains, locus YPL055C, strain LGE1, hits give low values) of 0.883. It also gave a normalized growth (S. cerevisiae deletion strains, locus YPL241C, strain CIN2, hits give low values) of 0.99, a normalized growth (S. cerevisiae deletion strains, locus YPR119W, strain clb2, hits give low values) of 0.999 and a normalized growth (S. cerevisiae deletion strains, locus YPR141C, strain kar3, hits give low values) of 0.997. The normalized growth (S. cerevisiae deletion strains, locus YPR163C, strain tif3, hits give low values) was 0.964, the normalized growth (S. cerevisiae deletion strains, locus YPR167C, strain met16, hits give low values) was 0.984 and the normalized growth (S. cerevisiae deletion strains, strain wtn01, hits give low values) was 0.946. It also gave a normalized growth (S. cerevisiae strains, strain wild type, hits give low values) of 0.994.
